Reference: the supplement of paper PMC8773631
Structures can show the parent of a compound that is named as a salt. ± gives the uncertainty stated by the source.

Test system: NCC-MFS5-C1
Assay: cell viability relative to DMSO control; higher = less growth inhibition
Conditions: 10 µM; treatment time: 3 days
Protocol: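 NCC-MFS5-C1 myxofibrosarcoma cells (1x10^4 per well, 384-well) were treated on day 2 with 10 µM of each drug. On day 5, viability was read by CCK-8 absorbance at 450 nm and normalised to the DMSO control (%), n = 2.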

Compound	cell viability [%]
CCc1ccc(CCOc2ccc(CC3SC(=O)NC3=O)cc2)nc1 (stereo not given) [Pioglitazone]	95.3 ± 2.9
O=C1c2c(O)ccc(O)c2C(=O)c2c(NCCNCCO)ccc(NCCNCCO)c21 [Mitoxantrone 2HCl]	-0.766 ± 0.85
CC1(COc2ccc3c(c2)ncn3-c2ccc3cccc(N4CCC(N)CC4)c3n2)COC1	26.1 ± 3.3
CC/C(=C(/CC)c1ccc(O)cc1)c1ccc(O)cc1 [Diethylstilbestrol]	87.8 ± 22
Clc1ccc(C(c2ccccc2Cl)C(Cl)Cl)cc1 (stereo not given) [Mitotane]	76.1 ± 3.1
CN(N=O)C(=O)NC1C(O)OC(CO)C(O)C1O (stereo not given) [Streptozotocin (STZ)]	113 ± 27
O=c1[nH]c(=O)n([C@H]2C[C@H](O)[C@@H](CO)O2)cc1F [Floxuridine]	80 ± 3.9
CCCCC1C(=O)N(c2ccccc2)N(c2ccccc2)C1=O [Phenylbutazone]	72.5 ± 5.7
CCC[C@@H]1C[C@@H](C(=O)N[C@@H]([C@H]2O[C@H](SC)[C@H](O)[C@@H](O)[C@H]2O)[C@@H](C)O)N(C)C1 [Lincomycin HCl]	80.5 ± 9.3
CC[C@]1(O)C[C@@H]2CN(CCc3c([nH]c4ccccc34)[C@@](C(=O)OC)(c3cc4c(cc3OC)N(C)[C@H]3[C@@](O)(C(=O)OC)[C@H](OC(C)=O)[C@]5(CC)C=CCN6CC[C@]43[C@@H]65)C2)C1 [Vinblastine sulfate]	35.1 ± 2.5
CN(CCOc1ccc(CC2SC(=O)NC2=O)cc1)c1ccccn1 (stereo not given) [Rosiglitazone]	88.53 ± 0.85
Cc1ccc(NC(=O)c2ccc(CN3CCN(C)CC3)cc2)cc1Nc1nccc(-c2cccnc2)n1 [Imatinib (STI571)]	72.9 ± 3.3
Nc1ccn([C@@H]2O[C@H](CO)[C@@H](O)C2(F)F)c(=O)n1 [Gemcitabine HCl]	79.5 ± 5
CCCS(=O)(=O)Nc1ccc(F)c(C(=O)c2c[nH]c3ncc(-c4ccc(Cl)cc4)cc23)c1F [Vemurafenib (PLX4032, RG7204)]	76 ± 3.5
Cc1cn(-c2cc(NC(=O)c3ccc(C)c(Nc4nccc(-c5cccnc5)n4)c3)cc(C(F)(F)F)c2)cn1 [Nilotinib (AMN-107)]	57.2 ± 3.6
C=CC(=O)N1CCC[C@@H](n2nc(-c3ccc(Oc4ccccc4)cc3)c3c(N)ncnc32)C1	79.2 ± 0.35
Cc1nc(Nc2ncc(C(=O)Nc3c(C)cccc3Cl)s2)cc(N2CCN(CCO)CC2)n1 [Dasatinib Monohydrate]	60.9 ± 3.2
C#CCC(Cc1cnc2nc(N)nc(N)c2n1)c1ccc(C(=O)N[C@@H](CCC(=O)O)C(=O)O)cc1 (stereo not given in full) [Pralatrexate]	85 ± 4.1
COc1cccc2c1C(=O)c1c(O)c3c(c(O)c1C2=O)C[C@@](O)(C(=O)CO)C[C@@H]3O[C@H]1C[C@H](N)[C@H](O)[C@H](C)O1 [Doxorubicin (Adriamycin)]	37.47 ± 0.32
CCN1CCN(Cc2ccc(Nc3ncc(F)c(-c4cc(F)c5nc(C)n(C(C)C)c5c4)n3)nc2)CC1 [Abemaciclib mesylate]	84.2 ± 9

Compound	cell viability [%]
S=c1[nH]cnc2nc[nH]c12 [Mercaptopurine (6-MP)]	93.5 ± 3
COc1cc2/c(=N/c3ccc(Br)cc3F)nc[nH]c2cc1OCC1CCN(C)CC1 [Vandetanib (ZD6474)]	52.5 ± 2.8
CC(=O)O[C@H]1C(=O)[C@@]2(C)[C@H]([C@H](OC(=O)c3ccccc3)[C@]3(O)C[C@H](OC(=O)[C@H](O)[C@@H](NC(=O)c4ccccc4)c4ccccc4)C(C)=C1C3(C)C)[C@]1(OC(C)=O)CO[C@@H]1C[C@@H]2O [Paclitaxel]	53.9 ± 3.3
O=C(c1ccc(OCCN2CCCCC2)cc1)c1c(-c2ccc(O)cc2)sc2cc(O)ccc12 [Raloxifene HCl]	85 ± 1
Cc1cc(Nc2ncc(Cl)c(Nc3ccccc3S(=O)(=O)C(C)C)n2)c(OC(C)C)cc1C1CCNCC1 [Ceritinib (LDK378)]	7.58 ± 6.4
CO[C@H](C(=O)[C@@H](O)[C@@H](C)O)[C@@H]1Cc2cc3cc(O[C@H]4C[C@@H](O[C@H]5C[C@@H](O)[C@H](O)[C@@H](C)O5)[C@H](O)[C@@H](C)O4)c(C)c(O)c3c(O)c2C(=O)[C@H]1O[C@H]1C[C@@H](O[C@H]2C[C@@H](O[C@H]3C[C@](C)(O)[C@H](O)[C@@H](C)O3)[C@H](O)[C@@H](C)O2)[C@H](O)[C@@H](C)O1 [Mithramycin A]	97.4 ± 4
Nc1cc(C(Cl)=C(Cl)Cl)c(S(N)(=O)=O)cc1S(N)(=O)=O [Clorsulon]	89.3 ± 2.4
CO[C@H]1C[C@@H]2CC[C@@H](C)[C@@](O)(O2)C(=O)C(=O)N2CCCC[C@H]2C(=O)O[C@H]([C@H](C)C[C@@H]2CC[C@@H](OCCO)[C@H](OC)C2)CC(=O)[C@H](C)/C=C(\C)[C@@H](O)[C@@H](OC)C(=O)[C@H](C)C[C@H](C)/C=C/C=C/C=C/1C [Everolimus (RAD001)]	64.9 ± 4.7
Nc1ccn([C@@H]2O[C@H](CO)[C@@H](O)C2(F)F)c(=O)n1 [Gemcitabine]	91 ± 2.9
CCN(CC)CCOc1ccc(C(=C(Cl)c2ccccc2)c2ccccc2)cc1 [Clomifene citrate]	85.1 ± 8.8
COc1cc(N2CCC(N3CCN(C)CC3)CC2)ccc1Nc1ncc(Cl)c(Nc2ccccc2S(=O)(=O)C(C)C)n1	52.7 ± 1.8
CO[C@H]1O[C@@H]2O[C@@]3(C)CC[C@H]4[C@H](C)CC[C@@H]([C@H]1C)[C@@]24OO3 [Artemether]	91.2 ± 4.8
C=C1c2cccc(O)c2C(O)=C2C(=O)[C@]3(O)C(O)=C(C(N)=O)C(=O)[C@@H](N(C)C)[C@@H]3[C@@H](O)[C@H]12 [Methacycline HCl]	92.3 ± 5.3
Nc1nc2[nH]cc(CCc3ccc(C(=O)N[C@@H](CCC(=O)O)C(=O)O)cc3)c2c(=O)[nH]1 [Pemetrexed Disodium Hydrate]	80.7 ± 2.4
Nc1cccc2c1CN(C1CCC(=O)NC1=O)C2=O (stereo not given) [Lenalidomide]	105 ± 4.7
COC(=O)C[C@](O)(CCCC(C)(C)O)C(=O)O[C@@H]1C(OC)=C[C@]23CCCN2CCc2cc4c(cc2[C@H]13)OCO4 [Homoharringtonine]	54 ± 5.4
COc1cc2c(Oc3ccc4[nH]c(C)cc4c3F)ncnc2cc1OCCCN1CCCC1 [Cediranib (AZD2171)]	-0.717 ± 0.35
COC(=O)C1=C(C#N)NC(C)=C(C(=O)OC(C)C)C1c1cccc([N+](=O)[O-])c1 (stereo not given) [Nilvadipine]	86 ± 4.2
Cn1nnc2c(C(N)=O)ncn2c1=O [Temozolomide]	99.4 ± 23
CCN(CC)CCNC(=O)c1c(C)[nH]c(/C=C2\C(=O)Nc3ccc(F)cc32)c1C [Sunitinib Malate]	7.73 ± 5.5
